Data as given in PubChem BioAssay AID1159580 (chemical genetic matrix, 2015).
The whole screen tested about 5,500 compounds, of which about 2,000 (36%) were called active. About 18% were inconclusive and are not listed. Cut-off read from the data, not from the text of the source: active = normalized growth mostly below about 0.91 (no sharp cut-off); inconclusive = no clear call, values can overlap the other calls; inactive = mostly above about 0.92. This is one part of the list.

Assay: chemical genetic growth profiling, strain panel (AID 1159580);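 note: tested at 20 µM; growth read once vehicle control cultures reached saturation at 30 °C; 1 = growth at the plate median or of vehicle wells; lower values mean less growth of the strain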
Conditions: growth OD
[1] = S. cerevisiae deletion strains, locus YDL101C, strain DUN1, hits give low values
[2] = S. cerevisiae deletion strains, locus YHR030C, strain SLT2, hits give low values

Measured: normalized growth

CC(C)(C)c1cc(C(C)(C)C)n(-c2ccc([N+](=O)[O-])cc2)n1
inactive: S. cerevisiae deletion strains, locus YAL013W, strain DEP1, hits give low values 1.02 | S. cerevisiae deletion strains, locus YBR229C, strain ROT2, hits give low values 1.01 | S. cerevisiae deletion strains, locus YCL061C, strain MRC1, hits give low values 0.994 | [1] 1.01 | S. cerevisiae deletion strains, locus YDR150W, strain NUM1, hits give low values 0.991 | S. cerevisiae deletion strains, locus YEL061C, strain CIN8, hits give low values 1.02 | S. cerevisiae deletion strains, locus YGR078C, strain PAC10, hits give low values 1.01 | [2] 1.06 | S. cerevisiae deletion strains, locus YHR087W, strain rtc3, hits give low values 1.01 | S. cerevisiae deletion strains, locus YJL187C, strain SWE1, hits give low values 1 | S. cerevisiae deletion strains, locus YJR043C, strain POL32, hits give low values 1.02 | S. cerevisiae deletion strains, locus YJR075W, strain HOC1, hits give low values 0.997 | S. cerevisiae deletion strains, locus YKL190W, strain CNB1, hits give low values 0.998 | S. cerevisiae deletion strains, locus YLR039C, strain RIC1, hits give low values 1.04 | S. cerevisiae deletion strains, locus YLR058C, strain SHM2 (second series), hits give low values 1.01 | S. cerevisiae deletion strains, locus YLR085C, strain ARP6, hits give low values 1.01 | S. cerevisiae deletion strains, locus YLR262C, strain YPT6, hits give low values 1.01 | S. cerevisiae deletion strains, locus YML094W, strain GIM5, hits give low values 1.04 | S. cerevisiae deletion strains, locus YMR219W, strain ESC1, hits give low values 1 | S. cerevisiae deletion strains, locus YMR263W, strain SAP30, hits give low values 0.999 | S. cerevisiae deletion strains, locus YMR307W, strain GAS1, hits give low values 0.995 | S. cerevisiae deletion strains, locus YNL153C, strain GIM3, hits give low values 1 | S. cerevisiae deletion strains, locus YNL298W, strain CLA4 (second series), hits give low values 1.05 | S. cerevisiae deletion strains, locus YNL322C, strain KRE1, hits give low values 1 | S. cerevisiae deletion strains, locus YNR030W, strain Alg12, hits give low values 1.04 | S. cerevisiae deletion strains, locus YOL006C, strain TOP1, hits give low values 1.06 | S. cerevisiae deletion strains, locus YPL055C, strain LGE1, hits give low values 1.04 | S. cerevisiae deletion strains, locus YPL241C, strain CIN2, hits give low values 1.07 | S. cerevisiae deletion strains, locus YPR135W, strain CTF4, hits give low values 1.03 | S. cerevisiae strains, strain wild type, hits give low values 1.01

CN(C)c1nc(=S)ss1
inactive: S. cerevisiae deletion strains, locus YBL105C, strain PKC1, hits give low values 0.91 | [1] 0.937 | S. cerevisiae deletion strains, locus YFR003C, strain YPI1, hits give low values 0.905 | S. cerevisiae deletion strains, locus YFR028C, strain CDC14, hits give low values 0.894 | S. cerevisiae deletion strains, locus YJL128C, strain PBS2, hits give low values 0.876 | S. cerevisiae deletion strains, locus YPR106W, strain ISR1, hits give low values 0.934 | S. cerevisiae deletion strains, locus YPR111W, strain DBF20, hits give low values 0.913 | S. cerevisiae deletion strains, strain NNK1, hits give low values 0.921
active: S. cerevisiae deletion strains, locus YAR019C, strain CDC15, hits give low values 0.83 | S. cerevisiae deletion strains, locus YBR135W, strain CKS1, hits give low values 0.865 | S. cerevisiae deletion strains, locus YBR136W, strain MEC1, hits give low values 0.883 | S. cerevisiae deletion strains, locus YBR160W, strain CDC28, hits give low values 0.882 | S. cerevisiae deletion strains, locus YDL017W, strain CDC7, hits give low values 0.896 | S. cerevisiae deletion strains, locus YDL028C, strain MPS1, hits give low values 0.839 | S. cerevisiae deletion strains, locus YDL108W, strain KIN28, hits give low values 0.878 | S. cerevisiae deletion strains, locus YDL132W, strain cdc53, hits give low values 0.687 | S. cerevisiae deletion strains, locus YDL214C, strain PRR2, hits give low values 0.332 | S. cerevisiae deletion strains, locus YDR052C, strain DBF4, hits give low values 0.886 | S. cerevisiae deletion strains, locus YDR054C, strain cdc34, hits give low values 0.569 | S. cerevisiae deletion strains, locus YDR226W, strain ADK1, hits give low values 0.865 | S. cerevisiae deletion strains, locus YDR477W, strain SNF1, hits give low values 0.319 | S. cerevisiae deletion strains, locus YER123W, strain YCK3, hits give low values 0.186 | S. cerevisiae deletion strains, locus YER133W, strain GLC7, hits give low values 0.211 | S. cerevisiae deletion strains, locus YFL009W, strain cdc4, hits give low values 0.732 | S. cerevisiae deletion strains, locus YFL029C, strain CAK1, hits give low values 0.747 | S. cerevisiae deletion strains, locus YFR019W, strain FAB1, hits give low values 0.221 | S. cerevisiae deletion strains, locus YGR040W, strain KSS1, hits give low values 0.47 | S. cerevisiae deletion strains, locus YGR052W, strain FMP48, hits give low values 0.349 | S. cerevisiae deletion strains, locus YGR092W, strain DBF2, hits give low values 0.111 | [2] 0.576 | S. cerevisiae deletion strains, locus YHR079C, strain IRE1, hits give low values 0.204 | S. cerevisiae deletion strains, locus YHR082C, strain KSP1, hits give low values 0.464 | S. cerevisiae deletion strains, locus YHR205W, strain SCH9, hits give low values 0.493 | S. cerevisiae deletion strains, locus YIL147C, strain SLN1, hits give low values 0.825 | S. cerevisiae deletion strains, locus YJL095W, strain BCK1, hits give low values 0.327 | S. cerevisiae deletion strains, locus YJL157C, strain FAR1, hits give low values 0.199 | S. cerevisiae deletion strains, locus YJR016C, strain ILV3, hits give low values 0.715 | S. cerevisiae deletion strains, locus YJR066W, strain TOR1 (second series), hits give low values 0.262 | S. cerevisiae deletion strains, locus YJR066W, strain TOR1, hits give low values 0.324 | S. cerevisiae deletion strains, locus YKL048C, strain ELM1, hits give low values 0.228 | S. cerevisiae deletion strains, locus YKL067W, strain YNK1, hits give low values 0.197 | S. cerevisiae deletion strains, locus YKL101W, strain HSL1, hits give low values 0.205 | S. cerevisiae deletion strains, locus YKL193C, strain SDS22, hits give low values 0.84 | S. cerevisiae deletion strains, locus YKL203C, strain TOR2, hits give low values 0.342 | S. cerevisiae deletion strains, locus YLR113W, strain HOG1, hits give low values 0.351 | S. cerevisiae deletion strains, locus YLR133W, strain CKI1, hits give low values 0.232 | S. cerevisiae deletion strains, locus YLR403W, strain SFP1, hits give low values 0.116 | S. cerevisiae deletion strains, locus YML070W, strain DAK1, hits give low values 0.199 | S. cerevisiae deletion strains, locus YMR001C, strain CDC5, hits give low values 0.87 | S. cerevisiae deletion strains, locus YMR205C, strain PFK2 (second series), hits give low values 0.229 | S. cerevisiae deletion strains, locus YMR277W, strain FCP1, hits give low values 0.827 | S. cerevisiae deletion strains, locus YNL006W, strain LST8, hits give low values 0.501 | S. cerevisiae deletion strains, locus YNL020C, strain ARK1, hits give low values 0.189 | S. cerevisiae deletion strains, locus YNL161W, strain CBK1, hits give low values 0.869 | S. cerevisiae deletion strains, locus YNL183C, strain NPR1, hits give low values 0.341 | S. cerevisiae deletion strains, locus YNL207W, strain RIO2, hits give low values 0.865 | S. cerevisiae deletion strains, locus YNL222W, strain SSU72, hits give low values 0.861 | S. cerevisiae deletion strains, locus YNL307C, strain MCK1 (second series), hits give low values 0.162 | S. cerevisiae deletion strains, locus YOL078W, strain AVO1, hits give low values 0.807 | S. cerevisiae deletion strains, locus YOL136C, strain PFK27, hits give low values 0.165 | S. cerevisiae deletion strains, locus YOR061W, strain CKA2, hits give low values 0.217 | S. cerevisiae deletion strains, locus YOR119C, strain RIO1, hits give low values 0.325 | S. cerevisiae deletion strains, locus YOR231W, strain MKK1, hits give low values 0.211 | S. cerevisiae deletion strains, locus YOR329C, strain SCD5, hits give low values 0.88 | S. cerevisiae deletion strains, locus YPL031C, strain PHO85, hits give low values 0.21 | S. cerevisiae deletion strains, locus YPL153C, strain RAD53, hits give low values 0.16 | S. cerevisiae deletion strains, locus YPL204W, strain HRR25, hits give low values 0.202 | S. cerevisiae deletion strains, locus YPL209C, strain IPL1, hits give low values 0.872 | S. cerevisiae deletion strains, locus YPL256C, strain CLN2, hits give low values 0.393 | S. cerevisiae deletion strains, locus YPR025C, strain CCL1, hits give low values 0.881 | S. cerevisiae deletion strains, strain TSCII, hits give low values 0.706
